Several values for one entry are separate records, joined by “and”; a condition that tells them apart may be missing. Equal values may be shown once. Activity calls are given as the source filed them. Unless noted, no rule for the calls is given here.
What was measured:
[1] = system: Wnt5a (protein binding on small-molecule microarray); assay: Wnt5a binders on small-molecule microarray, primary screen, biophysical, 635/667 nm fluorescence (AID 1142); conditions: 635 nm fluorescence, higher = more signal;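 also: fluorescence read at 667 nm with signal to noise per printed feature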
[2] = cell viability in Huh7 cells, primary screen, cytotoxicity control for HCV replication inhibitor project, CellTiter-Glo luminescence, basal, 48 h (AID 1143); conditions: Huh7 HCV replicon, higher = more signal, called active from +8 up or from −8 down;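 also: Huh7 hepatoma cells carrying a hepatitis C replication reporter with no stimulus; test concentration not given here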
[3] = P. aeruginosa biofilm formation inhibitors, primary screen, PAO1 strain, BacTiter-Glo luminescence, LB-PBS (AID 1144); conditions: 12 h, higher = more signal
[4] = CREB reporter modulators without forskolin, primary screen, cell-based, PC12, CRE-LacZ reporter, unstimulated (AID 1145); conditions: no forskolin, luminescence, 4.5 h, higher = more signal, called active from +8 up or from −8 down
[5] = CREB reporter modulators under forskolin, primary screen, cell-based, PC12, CRE-LacZ reporter, forskolin-stimulated (AID 1146); conditions: luminescence, 4.5 h, higher = more signal, called active from +8 up or from −8 down;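 also: PC12 cells with 6xCRE LacZ reporter stimulated by forskolin 10 µM; beta-galactosidase reporter signal reflecting CREB driven transcription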
[6] = molecular target: Streptavidin (Streptomyces avidinii) (UniProt P22629); assay: streptavidin binders on small-molecule microarray, primary screen, artefact control for SMM compound annotation, biophysical, 635/667 nm fluorescence (AID 1147); conditions: streptavidin binding, higher = more signal;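 also: signal reflects streptavidin binding to arrayed compounds as a control protein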
Sequence of Streptavidin (Streptomyces avidinii) (P22629 whole entry, looked up): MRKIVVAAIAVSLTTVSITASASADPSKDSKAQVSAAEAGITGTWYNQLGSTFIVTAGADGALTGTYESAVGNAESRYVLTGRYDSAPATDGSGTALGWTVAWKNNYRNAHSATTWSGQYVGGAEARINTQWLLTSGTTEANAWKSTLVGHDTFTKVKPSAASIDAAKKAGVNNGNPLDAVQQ

[7] = small-molecule binders of probe aInhba, primary screen, biochemical, small-molecule microarray, 635/667 nm fluorescence (AID 1148); conditions: higher = more signal;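 also: score merges 667nm spot fluorescence with signal-to-noise for antibody binding to printed compounds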
[8] = molecular target: Torsin-1A (Homo sapiens) (UniProt O14656); assay: torsin A binders from cell lysate, primary screen, small-molecule microarray, wild-type, 635/667 nm (AID 1149); conditions: COS7 hTOR1A-WT lysate, 635 nm fluorescence, higher = more signal
Sequence of Torsin-1A (Homo sapiens) (O14656 whole entry, looked up): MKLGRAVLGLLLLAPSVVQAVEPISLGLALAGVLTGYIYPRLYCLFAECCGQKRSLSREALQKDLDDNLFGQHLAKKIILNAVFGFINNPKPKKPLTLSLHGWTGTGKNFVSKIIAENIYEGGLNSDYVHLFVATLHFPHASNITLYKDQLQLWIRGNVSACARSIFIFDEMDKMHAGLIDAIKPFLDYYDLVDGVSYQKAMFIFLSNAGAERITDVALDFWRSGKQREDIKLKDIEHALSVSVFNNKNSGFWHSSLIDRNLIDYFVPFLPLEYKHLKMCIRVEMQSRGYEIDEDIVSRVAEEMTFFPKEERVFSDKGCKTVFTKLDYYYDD

[9] = molecular target: Torsin-1A (Homo sapiens) (UniProt O14656); assay: small-molecule binders of mutant TOR1A in lysate, primary screen, cell lysate, small-molecule microarray, COS7 lysate, 635/667 nm fluorescence (AID 1150); conditions: COS7 hTOR1A mutant lysate, 635 nm fluorescence, higher = more signal;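 also: score pools 667 nm emission and signal to noise measuring lysate protein binding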
[10] = system: Sonic hedgehog protein (Shh); assay: small-molecule binders of Shh protein, primary screen, biochemical, small-molecule microarray, 635/667 nm fluorescence (AID 1151); conditions: small-molecule microarray binding, 635 nm fluorescence; higher = more signal;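 also: Shh protein binding to compounds spotted on small-molecule microarray slides; score combines spot fluorescence intensity with signal-to-noise across triplicate slides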
[11] = E. coli DRC41 culture turbidity changes, primary screen, E. coli filamentation inducer project, strain DRC41, OD650, 48 h (AID 1152);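 also: E. coli MC1000 strain DRC41 lacking acrAB efflux pump and sulA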; conditions: E. coli DRC41 (acrAB sulA), higher = more signal, called active from +8 up or from −8 down
[12] = small-molecule binders of probe aLefty1, primary screen, biochemical, small-molecule microarray, 635/667 nm fluorescence (AID 1153); conditions: higher = more signal;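 also: score merges spot fluorescence with signal-to-noise ratio from the scanned slide images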
[13] = PSAC antagonists in infected red cells, primary screen, cell-based, P. falciparum Indochina, OD700, 1 h (AID 1154); conditions: P. falciparum Indochina infected RBC osmotic lysis, higher = more signal, called active from +8 up or from −8 down
[14] = PSAC antagonists in infected red cells, primary screen, cell-based, P. falciparum Indochina, OD700, 2 h (AID 1155);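 also: lysis reports solute entry through the parasite surface anion channel PSAC; channel blockers reduce lysis of infected cells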; conditions: P. falciparum Indochina infected erythrocytes, osmotic lysis OD700; higher = more signal, called active from +8 up or from −8 down
[15] = osmotic lysis modulators in infected erythrocytes, primary screen, PSAC antagonist project, cell-based, P. falciparum Indochina, OD700, 3 h (AID 1156); conditions: higher = more signal, called active from +8 up or from −8 down
[16] = PSAC antagonists in infected red cells, primary screen, cell-based, P. falciparum Indochina, OD700, 18 h (AID 1157); conditions: P. falciparum Indochina infected erythrocytes, osmotic lysis OD700, 18 h; higher = more signal, called active from +8 up or from −8 down
[17] = modulators of S6 phosphorylation in cells, primary screen, cell-based, A549, cytoblot, luminescence, serum-stimulated (AID 1158); conditions: A549 phospho-S6 cytoblot, 5 h, higher = more signal;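 also: serum-stimulated A549 lung adenocarcinoma cells; signal is phosphorylated S6 detected by cytoblot immunostaining with HRP secondary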
[18] = molecular target: NADPH oxidase 2 (Homo sapiens) (UniProt P04839); assay: NOX2-dependent H2O2 signal modulators, primary screen, NOX inhibitor project, cell-based, HEK293-NOX2, PMA-stimulated, Amplex Red fluorescence (AID 1159); conditions: 45 min, higher = more signal, called active from +8 up or from −8 down; also: test concentration not given here
Sequence of NADPH oxidase 2 (Homo sapiens) (P04839 whole entry, looked up): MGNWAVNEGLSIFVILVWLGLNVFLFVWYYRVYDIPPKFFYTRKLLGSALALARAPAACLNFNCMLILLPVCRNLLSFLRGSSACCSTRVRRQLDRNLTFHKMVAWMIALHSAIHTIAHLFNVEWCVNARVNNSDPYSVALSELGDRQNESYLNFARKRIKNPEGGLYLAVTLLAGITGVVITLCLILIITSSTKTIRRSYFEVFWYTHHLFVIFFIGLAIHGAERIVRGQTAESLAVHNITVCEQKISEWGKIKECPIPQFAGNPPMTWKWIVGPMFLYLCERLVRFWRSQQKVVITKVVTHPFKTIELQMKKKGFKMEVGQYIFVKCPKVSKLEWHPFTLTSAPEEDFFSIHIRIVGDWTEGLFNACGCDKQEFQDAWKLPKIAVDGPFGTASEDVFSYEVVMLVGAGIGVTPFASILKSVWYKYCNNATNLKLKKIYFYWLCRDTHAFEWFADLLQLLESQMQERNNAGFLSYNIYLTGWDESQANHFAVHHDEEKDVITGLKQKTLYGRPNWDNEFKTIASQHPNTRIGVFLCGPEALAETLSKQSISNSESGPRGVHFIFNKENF

[19] = molecular target: NADPH oxidase 4 (Homo sapiens) (UniProt Q9NPH5); assay: NOX4-dependent H2O2 signal modulators, primary screen, NOX inhibitor project, cell-based, HEK293-NOX4, tetracycline-induced, Amplex Red fluorescence (AID 1160); conditions: 45 min, higher = more signal, called active from +8 up or from −8 down
Sequence of NADPH oxidase 4 (Homo sapiens) (Q9NPH5 whole entry, looked up): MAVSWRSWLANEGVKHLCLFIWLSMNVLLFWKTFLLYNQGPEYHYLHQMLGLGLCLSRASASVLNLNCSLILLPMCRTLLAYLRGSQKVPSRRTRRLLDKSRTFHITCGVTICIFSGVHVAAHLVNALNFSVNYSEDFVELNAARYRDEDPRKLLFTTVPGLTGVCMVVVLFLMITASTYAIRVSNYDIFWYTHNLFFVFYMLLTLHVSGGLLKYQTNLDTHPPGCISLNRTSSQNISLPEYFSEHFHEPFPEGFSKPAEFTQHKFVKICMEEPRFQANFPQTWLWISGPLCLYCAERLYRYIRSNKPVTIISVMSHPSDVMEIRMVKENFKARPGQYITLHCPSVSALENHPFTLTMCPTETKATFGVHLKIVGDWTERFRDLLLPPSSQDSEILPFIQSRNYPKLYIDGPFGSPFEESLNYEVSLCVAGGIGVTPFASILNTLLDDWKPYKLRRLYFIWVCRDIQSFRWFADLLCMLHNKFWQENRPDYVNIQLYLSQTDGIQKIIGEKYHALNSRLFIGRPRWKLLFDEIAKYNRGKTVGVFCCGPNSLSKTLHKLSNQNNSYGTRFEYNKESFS

[20] = molecular target: NADPH oxidase 5 (Homo sapiens) (UniProt Q96PH1); assay: NOX5-dependent H2O2 signal modulators, primary screen, NOX inhibitor project, cell-based, HEK293-NOX5, Amplex Red fluorescence (AID 1161); conditions: HEK293-NOX5, ionomycin, 45 min, higher = more signal
Sequence of NADPH oxidase 5 (Homo sapiens) (Q96PH1 whole entry, looked up): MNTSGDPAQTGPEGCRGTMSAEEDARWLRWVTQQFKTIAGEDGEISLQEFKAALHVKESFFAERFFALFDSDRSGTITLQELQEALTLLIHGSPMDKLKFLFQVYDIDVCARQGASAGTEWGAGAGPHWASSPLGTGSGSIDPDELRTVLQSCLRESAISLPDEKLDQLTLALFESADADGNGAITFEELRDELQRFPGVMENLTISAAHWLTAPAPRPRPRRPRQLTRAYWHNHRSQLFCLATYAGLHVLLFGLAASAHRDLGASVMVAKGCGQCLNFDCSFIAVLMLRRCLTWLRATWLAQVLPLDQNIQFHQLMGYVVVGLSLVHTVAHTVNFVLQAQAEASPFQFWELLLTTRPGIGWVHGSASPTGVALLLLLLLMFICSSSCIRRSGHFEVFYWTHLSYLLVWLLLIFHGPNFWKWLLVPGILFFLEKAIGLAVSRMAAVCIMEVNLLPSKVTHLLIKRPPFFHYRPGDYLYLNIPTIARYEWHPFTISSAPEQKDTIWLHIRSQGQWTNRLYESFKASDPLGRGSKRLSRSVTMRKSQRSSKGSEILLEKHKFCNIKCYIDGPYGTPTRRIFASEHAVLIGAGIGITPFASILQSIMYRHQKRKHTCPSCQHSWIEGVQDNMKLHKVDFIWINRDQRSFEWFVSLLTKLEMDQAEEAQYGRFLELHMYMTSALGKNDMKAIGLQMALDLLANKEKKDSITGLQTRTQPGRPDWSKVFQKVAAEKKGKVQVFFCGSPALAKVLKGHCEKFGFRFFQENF

SMILES | composite z-score [1] | z-score [2] | z-score [3] | z-score [4] | z-score [5] | composite z-score [6] | composite z-score [7] | composite z-score [8] | composite z-score [9] | composite z-score [10] | z-score [11] | composite z-score [12] | z-score [13] | z-score [14] | z-score [15] | z-score [16] | z-score [17] | z-score [18] | z-score [19] | z-score [20]
COc1ccc(-c2ccc3c(n2)CCCN3CC(O)CN2CCCc3nc(-c4ccc(Br)cc4)ccc32)cc1 (stereo not given) | 0.353 and 0.0813 | -1.86 (inactive) and -0.196 (inactive) | 0.766 (inactive) and 0.0378 (inactive) | -0.434 (inactive) and -0.161 (inactive) | -0.152 (inactive) and -0.116 (inactive) | 1.41 and 0.932 | 0.136 and 0.204 | 0.438 and 0.224 | 0.528 and 0.588 | 1.03 and 0.76 | -0.018 (inactive) and 0.615 (inactive) | 0.684 and 0.209 | 5.79 (inactive) and 1.91 (inactive) | 1.07 (inactive) and 0.581 (inactive) | 0.387 (inactive) and 0.0102 (inactive) | 0.322 (inactive) and 0.32 (inactive) | -0.506 and -0.456 | 0.181 (inactive) and 2.63 (inactive) | 0.169 (inactive) and 0.657 (inactive) | -2.32 and -0.243
C=CCN(CCCC)C(=O)C1N(C(C)(C)CO)C(=O)C2C(C(=O)O)C3C=CC21O3 (stereo not given) | -1.3 and -0.176 | 0.194 (inactive) and -0.11 (inactive) | 0.264 (inactive) and 1.42 (inactive) | -0.627 (inactive) and -0.611 (inactive) | -0.414 (inactive) and -0.388 (inactive) | -1.54 and -1.29 | -0.208 and -0.157 | -2.92 and -2.18 | -2.77 and -2.67 | -1.07 and -0.475 | -0.2 (inactive) and -0.302 (inactive) | -0.255 and -0.488 | 0.109 (inactive) and 0.0708 (inactive) | 0.134 (inactive) and 0.354 (inactive) | -0.724 (inactive) and -1.27 (inactive) | 0.0135 (inactive) and -0.109 (inactive) | 0.301 and -0.335 | 0.209 (inactive) and 0.495 (inactive) | 0.0887 (inactive) and -0.0844 (inactive) | 0.616 and 0.0892
C[C@@H](c1ccccc1)N1C(=O)[C@H]2[C@H]3[C@H](O)[C@H](O)CC(=O)[C@@H]3CC[C@H]2C1=O | 0.314 | -0.961 (inactive) | 0.00582 (inactive) | 1.25 (inactive) | 0.488 (inactive) | 0.192 | -0.0791 | 0.712 | 0.113 | 1.04 | 0.212 (inactive) | -0.229 | 0.207 (inactive) | -1.39 (inactive) | 0.279 (inactive) | -1.63 (inactive) | 0.732 | -0.0197 (inactive) | 0.237 (inactive) | 0.776
CC(C)=NOC[C@@H](O)COCc1ccco1 | -0.0761 | 0.326 (inactive) | -0.209 (inactive) | -1.71 (inactive) | -0.619 (inactive) | -0.499 | -0.003 | -0.469 | 2.08 | 0.712 | 0.534 (inactive) | 0.843 | 0.159 (inactive) | 0.365 (inactive) | -0.0924 (inactive) | 0.0967 (inactive) | 0.566 | 0.0371 (inactive) | 0.0915 (inactive) | 0.125
CCOC(=O)NN=C1C[C@@H](O)[C@@H](O)[C@@H]2[C@@H]3C(=O)N(Cc4ccc5c(c4)OCO5)C(=O)[C@@H]3CC[C@@H]12 | -0.0968 | -0.299 (inactive) | 1.43 (inactive) | -0.293 (inactive) | -0.341 (inactive) | 0.79 | -0.179 | 0.39 | 0.0143 | 0.191 | 0.806 (inactive) | -0.14 | 6.5 (inactive) | 1.29 (inactive) | 1.34 (inactive) | 0.574 (inactive) | -0.403 | -0.00897 (inactive) | 0.786 (inactive) | 0.175

From PubChem BioAssay
